Screening results as filed in PubChem BioAssay.
An excerpt weighted towards active compounds, which were near 22% of everything screened.
Pf growth 48h = P. falciparum growth inhibition at 48 hours (one generation); Potency, µM (highest dose often 28.7 µM), for inactives: at the top dose activity change, negative = inhibition, actives largely listed as inhibitors; P. falciparum luciferase growth in erythrocytes, 48 h; actives 5.9% (n = 310,000); also: potency is read from the fitted curve at half-maximal effect; % is scaled to controls: 0 for no effect and ±100 for the full control effect
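Here the parasites carry a stable luciferase gene and grow inside erythrocytes in Albumax-based RPMI medium with compound for one erythrocytic cycle. Activity is scored as loss of luminescent signal.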
Cycloheximide cs = counter-screen hit for Shiga toxin inhibitors, cycloheximide | cell reporter, cycloheximide protein synthesis inhibition counterscreen | max response, % | actives 12% (n = 300,000) | AID 2314; in the data active = max response mostly above about 13%, no sharp cut-off; inactive = mostly below about 14%; also: read at 38.3 µM for the half of the compounds with a filed dose; 0% is about no effect
Pf growth 96h = inhibits malaria parasite growth, 96 h; P. falciparum luciferase reporter growth, 96 h; Potency, µM (series often up to 28.7 µM), for the others: top-dose activity change, negative = inhibition, most hits filed as inhibitors; actives 6.9% (n = 320,000); AID 504834; also: potency is read from the fitted curve at half-maximal effect; % is scaled to controls: 0 for no effect and ±100 for the full control effect
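Plates of compound plus infected erythrocytes (2% hematocrit, 0.05% parasitemia final) incubate 96 hours, 37 C, 5% CO2. Detection reagent added; reduced luminescence from the parasites' luciferase reporter flags inhibition.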
Shiga toxin inh = inhibitors of Shiga toxin in Vero cells; inhibition, % at 38.7 µM; Vero cells, Shiga toxin protein synthesis inhibition reporter; AID 2315; actives 9.2% (n = 290,000); in the data active = inhibition mostly above about 28%, no sharp cut-off; inactive = mostly below about 43%; also: 0% is about no effect
LmPK inh = blocks Leishmania mexicana pyruvate kinase activity; Q27686; purified LmPK, Kinase-Glo ATP luminescence, 1 h; Potency, µM (top dose mostly 57.5 µM), inactives show at the top dose activity change, negative = inhibition, actives largely listed as inhibitors; actives 0.37% (n = 290,000); also: potency is read from the fitted curve at half-maximal effect; % is scaled to controls: 0 for no effect and ±100 for the full control effect
Target sequence (Q27686 whole entry, looked up): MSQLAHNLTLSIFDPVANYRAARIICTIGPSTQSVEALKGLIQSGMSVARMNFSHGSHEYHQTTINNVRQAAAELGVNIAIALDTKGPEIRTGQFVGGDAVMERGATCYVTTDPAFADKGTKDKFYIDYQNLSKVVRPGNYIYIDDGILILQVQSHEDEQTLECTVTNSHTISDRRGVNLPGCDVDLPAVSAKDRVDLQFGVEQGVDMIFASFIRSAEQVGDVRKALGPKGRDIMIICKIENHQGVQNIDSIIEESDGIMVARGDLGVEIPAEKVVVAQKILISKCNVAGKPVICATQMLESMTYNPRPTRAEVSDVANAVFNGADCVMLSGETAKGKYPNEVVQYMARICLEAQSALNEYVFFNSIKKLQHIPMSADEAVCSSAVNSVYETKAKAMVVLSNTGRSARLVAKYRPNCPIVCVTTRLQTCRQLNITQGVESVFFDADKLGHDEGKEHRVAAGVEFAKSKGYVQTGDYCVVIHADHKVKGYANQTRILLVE
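Pyruvate kinase activity monitored as ATP production (luciferase luminescence). Conditions: 0.1 nM enzyme, 0.5 mM PEP, 0.1 mM ADP, 1 h, RT; normalized against uninhibited and no-enzyme wells.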
The depositor's hits bear a star; i = inactive; ? = inconclusive; · = no result shown; [ ] = another dose, or the depositor's remark. Unless noted, calls follow the shape of the dose curve; as a rule, active = well fitted inhibition curve with a large enough effect; inconclusive = small, poorly fitted or top-dose-only effect, or another doubt; inactive = no such curve, though single readings can be large or run the other way.

SMILES	Pf growth 48h	Cycloheximide cs	Pf growth 96h	Shiga toxin inh	LmPK inh
Cn1cc(S(=O)(=O)N2CCCC2)cc1C(=O)NCCc1ccccc1	-13%	11*	2.6µM*	18	1%
CCc1n(CC(O)COCC2CC=CCC2)c2ccccc2[n+]1C (centres undefined)	?	-1	27%	-9	8%
COc1ccc(-c2nc3c(c4c2C[C@H](c2ccccc2)OC4)CN(C(=O)NCc2ccco2)CC3)c(C)c1	·	·	·	·	2%[11.5 µM]
CCSc1nc2sccc2c(=O)n1-c1ccccc1	7%	2	-3%	-2	-2%
CC1CCCC(C)N1CCCNC(=O)c1ccc2nc(N3CCOCC3)sc2c1 (centres undefined)	-12%	4	79%	3	-2%
S=C(NCc1ccco1)Nc1ccccc1Cl	43%	20*	38%	33	-5%
CN(C)c1ccc(P(=O)(OCc2ccccc2)C(O)c2ccccc2)cc1 (centres undefined)	10µM*	8	2.3µM*	-14	2%
Cc1ccc(/C=N/NC(=O)CSc2nc3ccccc3[nH]2)o1	-8%	18*	?	21	-3%
Cc1ccccc1-c1nc(-c2ccc(NC(=O)c3ccc4c(c3)OCO4)cc2)no1	·	38*	52%	81*	-16%
CC(=O)c1ccc(NC(=O)C(C)OC(=O)C2CCN(c3ccc(C(F)(F)F)cn3)CC2)cc1 (centres undefined)	?	·	-4%	·	·
CNC(=S)NNC(=O)c1cc(-c2cccnc2)nc2ccccc12	5%	17	?	27	-5%
Cn1c(=S)[nH]c2sc3c(c2c1=O)CCC(C(C)(C)C)C3 (centres undefined)	·	8	?	31	1%
COc1ccc(C2CC(c3ccccc3)=NN2C(=O)c2cccs2)cc1 (centres undefined)	?	73*	?	75*	8%
O=C(CN1C(=O)/C(=C/c2cccc(Br)c2)SC1=S)N1CCCC1	?	-1	99%	-6	-1%
CC(=O)Nc1nc(-c2ccccc2)nc(C)c1C(C)=O	21%	-3	1.9µM*	3	4%
NC(N)=NS(=O)(=O)c1ccc(N/C=C\C(=O)c2ccncc2)cc1	1%	1	19%	14	4%
Cc1cc(C)cc(C(=O)NC(CC(N)=O)c2ccc(NC3CCCCC3)c([N+](=O)[O-])c2)c1 (centres undefined)	12%	-2	20%	-5	7%
CCc1nnc(NC(=O)c2sc3nc4c(cc3c2N)CCCCC4)s1	57%	42*	?	46*	-4%
N#CC1(NC(=O)COC(=O)c2ccccc2SCC(=O)N2CCCC2)CCCCC1	-8%	-2	?	-15	-12%
O=C(NCc1ccco1)c1cc2cc(Br)ccc2o1	16%	35*	?	87*	-1%
CC1CC(C)CN(CCCNC(=O)c2ccc3nc(N4CCCCC4)sc3c2)C1 (centres undefined)	-7%	17*	64%	15*	-5%
CCN1C(=O)/C(=C/C=C2/CCCN2C)OC1=S	91%	28*	10%	46*	-6%
CN1CCCC(OC(=O)c2ccc(S(=O)(=O)N(C)C)cc2)C1 (centres undefined)	-20%[0.00184 µM]	-2	38%	12	-2%
C=CCNc1nc(Cl)nc(Nc2ccccc2)n1	52%	22*	-7%	40*	0%
COc1ccc(-c2nn(-c3ccccc3)cc2/C=N/Nc2ccc(Cl)c(C(=O)O)c2)cc1OC	?	19*	-1%	72*	8%
SMILES	Pf growth 48h	Cycloheximide cs	Pf growth 96h	Shiga toxin inh	LmPK inh
O=C(NN=C1c2ccccc2-c2ccccc21)c1ccccc1Br	10%	2	37%	-2	4%
CCOc1ccc(NC(=O)N2CCC(NC(=O)C(Cc3ccccc3OC)NC(C)=O)CC2)cc1 (centres undefined)	-4%	4	8%	-12	-2%
CC1=Nc2ccccc2/C1=C\c1nc(-c2ccccc2)oc1O	·	0	-16%	-7	3%
CCOc1ccc(CNC(=O)CCC(=O)N2Cc3ccccc3Oc3ncccc32)cc1	?	-3	?	2	2%
O=C(COC(=O)CCNS(=O)(=O)c1ccccc1)NNC(=O)c1ccccc1	56%	·	2%	·	·
CC(=O)Nc1c(C(=O)O)oc2ccc(Cl)cc12	-3%	-1	2.6µM*	-10	0%
COc1cc(-c2nc(-c3ccc(NC(=O)c4ccc5c(c4)OCO5)cc3)no2)cc(OC)c1OC	51%	40*	·	68*	-20%
COc1cc(CNCc2cccs2)ccc1OCc1cccs1	?	17	?	-8	-3%
CC1=C(/C=C/C(C)=C/C=C/C(C)=C/C(=O)Nc2ccc(O)cc2)C(C)(C)CCC1	12µM*	·	?	·	·
COc1ccc(C(=O)O)cc1S(=O)(=O)N1CCSCC1	11%	-2	-10%	-4	1%
COc1ccc(CN(C)CC(=O)N2CCc3ccccc3C2)cc1	11%	-2	3%	-14	11%
CCOc1ccc2nc(N3CCCC(C(=O)NCCCN4C(C)CCCC4C)C3)sc2c1 (centres undefined)	-19%	17*	?	54*	-10%
O=C(Nc1ccc(OC(F)F)cc1)c1cc(S(=O)(=O)N2CCOCC2)ccc1F	-16%	1	-19%	-7	-3%
O=C(O)c1cnn(-c2nc(-c3ccc(Cl)cc3)cs2)c1C(F)(F)F	·	53*	16%	82*	0%
COc1ccc(C2=Nn3c(nnc3-c3cc(OC)ccc3OC)SC2)c(OC)c1	·	-6	·	-4	·
O=C(NCc1ccc(OC(F)(F)F)cc1)C1CC(c2ccccc2C(F)(F)F)=NO1 (centres undefined)	48%	-3	5%	-14	5%
CC(=O)c1ccc(S(=O)(=O)N2CCN(C(=O)CSc3ccc(C)c(C)c3)CC2)cc1	?	-4	-27%	-9	2%
Cc1ccc(Cl)cc1NC(=S)N(Cc1ccccc1)Cc1cccnc1	10µM*	-2	-28%	-1	1%
O=C(NCCc1ccccc1F)C1CCCN(c2nc3ccccc3s2)C1 (centres undefined)	-9%	-1	-21%	-1	-3%
O=C(Nc1ccc(Cl)cc1)Nc1cnccn1	3%	27*	-5%	26	-4%
O=C(COc1ccc2c(c1)CCC2)NCc1ccccc1	4%	15	22%	15	4%
Cc1c(C(=O)N2c3ccccc3CC2C)oc2ccccc12 (centres undefined)	217%	42*	91%	166*	-1%
Cc1ccccc1-n1c(SCC(N)=O)nc2sc(-c3ccccc3)cc2c1=O	6%	-1	·	-9	12%
COc1ccccc1CCC(=O)NCCCn1ccc2ccccc21	?	-6	-22%	32	0%
Cn1c(O)c(C2=NNC(c3ccc(Cl)cc3)C2)c(=O)n(C)c1=O (centres undefined)	13µM*	0	?	-4	0%
SMILES	Pf growth 48h	Cycloheximide cs	Pf growth 96h	Shiga toxin inh	LmPK inh
COc1ccc(C)cc1N(C)C(=O)Cc1c(C(=O)O)n(C)c2ccccc12	-2%	-6	0%	-2	-2%
O=c1[nH]c(CN2CCN(c3ccc(O)cc3)CC2)nc2scc(-c3ccc(Cl)cc3)c12	3.7µM*	-3	?	-12	1%
COc1ccc(C(=O)Nc2ccccc2N2CCN(C(=O)C(C)C)CC2)cc1Cl	12µM*	-4	-29%	-33	1%
N#Cc1c2ccc(OCC(=O)NCc3ccco3)cc2n2ccccc12	?	-5	?	-5	-4%
CCOC(=O)c1sc(NC(=O)Cn2nnc3sc4c(c3c2=O)CCC(C(C)(C)C)C4)nc1C (centres undefined)	9.3µM*	-3	0%	4	-5%
Cn1c(SCC(=O)N2CCc3ccccc32)nc2cccnc21	-11%	1	?	-1	4%
CC1CCc2c(sc3ncn(CCO)c(=O)c23)C1 (centres undefined)	51%	38*	?	64*	-5%
CCCCN(CCCC)CCNC(=O)c1cn(CC)c2ccc(S(=O)(=O)N3CCc4ccccc4C3)cc2c1=O	?	-4	-10%	1	11%
